# High-throughput results as filed in PubChem BioAssay.
# SARS 3CLpro inh – SARS-CoV 3CLpro protease inhibitors, primary screen, biochemical, quenched FRET; Replicase polyprotein 1ab (Severe acute respiratory syndrome coronavirus), P0C6X7; recombinant SARS-CoV 3CLpro, quenched FRET peptide cleavage; inhibition, % at 6 µM; 0.14% of 290,000 active; in the data active = inhibition above about 12%
# GDH-TPI inh – GDH-TPI coupling enzyme inhibitors, primary screen, artefact control for M. tuberculosis FBA inhibitor project, biochemical, absorbance, full deck; GDH-TPI coupled enzyme counterscreen, NADH absorbance; inhibition, % at 4.8 µM; 1.2% of 360,000 active; in the data active = inhibition above about 30%;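 note: 0% = DMSO wells and 100% = wells lacking the enzyme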
# FadD28 FP inh – inhibitors of FadD28 bisubstrate probe binding, primary screen, biochemical, fluorescence polarization, single point | Mycobacterium tuberculosis FadD28 fatty-acid-AMP ligase | 0.22% of 360,000 active | inhibition, % at 12.5 µM | AID 588549, 2011; in the data active = inhibition above about 8.5%, passing the limit was not always enough
# Mtb BioA inh – M. tuberculosis BioA enzyme inhibitors, primary screen, biochemical, plate reader, single point, HTS; 7,8-diaminopelargonic acid synthase BioA (Mycobacterium tuberculosis); purified M. tuberculosis BioA enzyme; inhibition, % at 9.99 µM; 0.096% of 360,000 active; AID 602481, 2012; in the data active = inhibition above about 40%
# FBA Mtb inh – Mtb FBA enzyme inhibitors, primary screen, biochemical, fluorescence, strain H37Rv; purified M. tuberculosis FBA, fluorescence read-out; AID 588726, 2011; 2.3% of 360,000 active; inhibition, % at 1 µM; Fructose-bisphosphate aldolase (Mycobacterium tuberculosis (strain ATCC 25618 / H37Rv)), …; in the data active = inhibition above about 27%;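 note: 0% = vehicle and 100% = reference inhibitor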
# Target sequence (P9WQA3 whole entry, looked up): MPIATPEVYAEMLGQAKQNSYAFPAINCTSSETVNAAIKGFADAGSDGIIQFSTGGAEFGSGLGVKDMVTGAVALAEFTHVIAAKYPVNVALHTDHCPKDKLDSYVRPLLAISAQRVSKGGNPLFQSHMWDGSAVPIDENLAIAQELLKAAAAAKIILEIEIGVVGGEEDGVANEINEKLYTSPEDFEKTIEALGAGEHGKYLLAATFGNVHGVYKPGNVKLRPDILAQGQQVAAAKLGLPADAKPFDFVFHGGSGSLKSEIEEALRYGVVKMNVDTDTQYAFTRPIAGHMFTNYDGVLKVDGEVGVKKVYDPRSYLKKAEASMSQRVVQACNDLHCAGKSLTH
# Starred values were filed as active, the others as inactive; / = no result shown; + = active, no number. Only some compounds are listed: those with a hit (about 3.1% of all), similar ones and a draw of the others.
SMILES,SARS 3CLpro inh,GDH-TPI inh,FadD28 FP inh,Mtb BioA inh,FBA Mtb inh
N#C/C(=N/Nc1ccccc1F)C(=N)N1CCOCC1,3,32*,0,-1,-1
O=C(C[C@H]1CC[C@H]2[C@@H](COC[C@@H](O)CN2Cc2nccs2)O1)NCc1ccccc1,/,/,/,-1,/
Cn1c(SCC(=O)N2CCCC2)nnc1-c1ccc(S(=O)(=O)N2CCCC2)cc1,0,-7,-1,2,7
O=C(NCc1ccccc1)c1cc2ccc(O)cc2oc1=O,7,0,-2,-1,+
Cc1c(Cl)c(=O)oc2cc(OC(C)C)ccc12,4,25,-2,2,+
CCN(CC(=O)Nc1c(F)cccc1F)C(=O)CN1C(=O)c2ccccc2C1=O,/,-2,-2,-3,-1
CN(C)C(=O)c1ccc(-c2ccc3n(c2=O)C[C@@H]2[C@@H](CO)[C@H](C(=O)NCCc4ccccc4)N[C@H]32)cc1,/,/,/,0,/
Cn1cccc1/C=N/NC(=O)Cc1ccccc1,4,24,-4,0,-2
COc1ccc(-c2cc(=O)oc3c(C)c(OCC(=O)Nc4cccnc4)ccc23)cc1,-2,10,1,-1,1
CCOC(=O)c1cc2c(=O)[nH]ccc2nc1C,1,7,-4,0,120*
O=C(NCc1ccco1)c1ccc(=O)oc1,0,50*,0,0,-1
Cc1cc(C)n(CCC(=O)N/N=C/c2ccc(O)cc2O)n1,-4,31*,-2,-1,4
O=C(N[C@@H]1CC[C@H](CC(=O)N2CCCCC2)O[C@@H]1CO)c1ccc2c(c1)OCO2,/,/,/,-3,/
COc1ccc(/C=N/NC2=NS(=O)(=O)c3ccccc32)cc1,5,44*,0,-1,0
COc1ccc(/C=C/c2nc(C#N)c(NCCN(C)C)o2)cc1OC,0,28,-2,2,15
COc1ccc(C=CC(=O)c2ccc(OC)c(OC)c2)cc1O,/,40*,-3,4,3
CCCSC1=N/C(=C\C=C\c2ccco2)C(=O)S1,5,11,15*,/,-1
CCN(CCCNC(=O)c1c(C)cc(=O)oc1C)c1ccccc1,-5,36*,1,/,1
C[C@@H]1CN([C@H](C)CO)C(=O)Cc2cc(NC(=O)Cc3ccccc3)ccc2O[C@@H]1CN(C)C(=O)Nc1ccc(F)cc1,/,/,/,28,/
O=C(/C=C/c1cccs1)Nc1nncs1,0,70*,-3,/,-6
CC(C)(C)C(=O)Oc1ccc2cc(-c3ccc4ccccc4n3)c(=O)oc2c1,2,-1,-1,1,8
O=C(c1ccncc1)N1C[C@@H]2[C@H](c3ccccc31)[C@@H](CO)N2Cc1ccc(F)cc1,/,/,/,0,/
C[C@@H]1CN([C@H](C)CO)C(=O)c2cc(C#CC3CCCC3)cnc2O[C@@H]1CN(C)C(=O)Nc1ccccc1,/,/,/,-2,/
Cc1noc(C)c1NC(=O)N[C@H]1CC[C@@H](CC(=O)N2CCN(C)CC2)O[C@@H]1CO,/,/,/,-3,/
COc1ccccc1-c1nc(C#N)c(N2CCN(Cc3ccccc3)CC2)o1,2,14,0,0,18
SMILES,SARS 3CLpro inh,GDH-TPI inh,FadD28 FP inh,Mtb BioA inh,FBA Mtb inh
COc1ccccc1N1CCN(C2CCCN(S(=O)(=O)c3ccccc3)C2)CC1 (stereo not given),5,10,-1,2,163*
CCOC(=O)c1ccc(NC(=S)NNC(=O)C2(C)CC2(Cl)Cl)cc1 (stereo not given),-3,12,15*,0,-3
CCN(CC)c1ccc(/C=N/NC(=O)c2ccco2)c(O)c1,-1,41*,-1,/,4
Cc1ccc(/C=C/C(=O)OCC(=O)N(CC(C)C)c2c(N)n(Cc3ccccc3)c(=O)[nH]c2=O)o1,/,42*,-1,0,0
Cc1cc(OCC(=O)NC2CCS(=O)(=O)C2)c2c3c(c(=O)oc2c1)CCC3 (stereo not given),-2,3,0,-1,23
Cc1onc(-c2ccccc2Cl)c1C(=O)Nc1nnc(-c2cccc([N+](=O)[O-])c2)s1,2,35*,-2,2,3
Cc1nnc(SCC(=O)NC2CCS(=O)(=O)C2)n1Cc1ccccc1 (stereo not given),6,1,1,1,3
